Experimental data reported in PubChem BioAssay AID624330 (Southern Research Specialized Biocontainment Screening …, 2012).
In all, about 340,000 compounds went through this assay and about 2,100 (0.62%) were called active.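 The calls were made as follows: active = first-screen hits whose inhibition reached a set limit at any dose in the follow-up dose series; inconclusive = inhibition above the set first-screen limit but never retested; inactive = the rest.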 Only a sample is shown. Measured potencies and affinities stand elsewhere.

Target: Rac GTPase-activating protein 1 (Homo sapiens) (UniProt Q9H0H5)
Assay: MgcRacGAP GTPase-activating activity inhibitors, confirmation, biochemical, ADP Hunter fluorescence, primary and confirmatory (AID 624330);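 also: fluorescence reports GDP produced by GAP-driven GTP hydrolysis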
Settings: MgcRacGAP-stimulated Rac1 GTP hydrolysis, at 30 µM, hits give high values, GST-tagged Rac1 F28L mutant substrate

Sequence of Rac GTPase-activating protein 1 (Homo sapiens) (Q9H0H5 whole entry, looked up): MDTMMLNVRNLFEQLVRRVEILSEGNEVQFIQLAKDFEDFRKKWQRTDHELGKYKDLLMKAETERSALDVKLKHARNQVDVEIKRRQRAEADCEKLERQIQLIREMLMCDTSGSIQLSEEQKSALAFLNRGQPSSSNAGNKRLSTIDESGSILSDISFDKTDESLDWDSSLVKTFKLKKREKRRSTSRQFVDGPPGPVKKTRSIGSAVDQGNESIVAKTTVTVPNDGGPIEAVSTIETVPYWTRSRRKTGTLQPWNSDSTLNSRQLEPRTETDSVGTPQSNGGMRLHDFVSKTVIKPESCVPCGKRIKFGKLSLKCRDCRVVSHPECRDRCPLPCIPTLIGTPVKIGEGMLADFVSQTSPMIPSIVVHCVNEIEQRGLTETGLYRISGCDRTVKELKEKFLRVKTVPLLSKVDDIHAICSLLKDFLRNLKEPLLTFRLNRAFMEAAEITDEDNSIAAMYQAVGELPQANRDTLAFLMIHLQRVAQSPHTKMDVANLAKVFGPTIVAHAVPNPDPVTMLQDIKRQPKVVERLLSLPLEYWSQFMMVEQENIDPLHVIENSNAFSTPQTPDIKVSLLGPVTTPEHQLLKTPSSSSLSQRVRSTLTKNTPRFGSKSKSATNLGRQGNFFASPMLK

inhibition, inactive:
COc1ccccc1CNC(=O)CCNS(=O)(=O)/C=C/c1ccc(C)cc1 -0.75%
COc1cc(N)c2ncccc2c1Cl 7.55%
Nc1ccc(Br)c2cccnc12 9.68%
COc1cc(NC(C)CCCN)c2ncccc2c1 (stereo not drawn) -2.49%
COc1cc(NC(C)CCCN)c2ncccc2c1Oc1ccccc1 (stereo not drawn) 1.99%
COc1cc(NC(=O)c2cccnc2SC)cc(OC)c1OC 9.4%
COc1cc(N)c2ncccc2c1Br 20%
CCOC(=O)N1CCN(c2ccc(N3C(=O)CCCC3=O)cc2[N+](=O)[O-])CC1 4.36%
O=C(CCNS(=O)(=O)c1ccc2[nH]c(=O)oc2c1)Nc1ccccc1 -24.4%
COc1ccc(OC)c(C(C[N+](=O)[O-])c2c(C)cc3ccccn23)c1 (stereo not drawn) 5.52%
Cc1c(N2CCCCC2)[nH]c2ccccc12 8.41%
Cc1cccc(OCC(=O)Nc2ccc(N3CCN(C(=O)c4ccco4)CC3)cc2)c1C 8.56%
Cn1c(-c2ccc(Br)cc2)cnc1NCc1cccnc1 18.7%
Cn1c(-c2ccc(Br)cc2)cnc1NCc1ccc(C#N)cc1 21.2%
Cn1c(-c2ccc(F)cc2)cnc1NCc1cccc(F)c1 9.97%
Cn1c(-c2cccc(Br)c2)cnc1NCc1cccnc1 29.7%
COc1cc(CNc2ncc(-c3ccc(Br)cc3)n2C)cc(OC)c1OC 29.8%
Cn1c(-c2ccc(F)cc2)cnc1NCc1ccc(F)cc1 16.6%
C[C@H](CO)N1C[C@H](C)[C@@H](CN(C)S(=O)(=O)c2ccc(F)cc2)Oc2c(NC(=O)Cc3ccccc3)cccc2C1=O 9.78%
CCCc1nc2ccccc2c(=O)n1NC(=O)c1c(O)c2ccccc2n(C)c1=O -1.3%
Cc1ccc(N=C2C(=O)Nc3ccccc32)cc1C 1.21%
O=C1Nc2ccccc2C1=Nc1ccc(F)cc1 6.47%
COc1cccc(NC(=O)C(c2ccccc2)N2CCNC(=O)C2)c1 (stereo not drawn) -3.03%
CN(CC(=O)Nc1c(Cl)cccc1Cl)C(=O)Cc1ccc2c(c1)CCC2 4.3%
COc1ccc(/C=C/c2ccc3ccccc3[n+]2C)cc1OC -0.83%
CC[n+]1c(/C=C/c2ccc(OC(C)=O)c(OC)c2)ccc2ccccc21 27%
Cc1ccc(N/C=C/C(=O)c2cccs2)cc1 1.9%
O=C(/C=C/Nc1ccc(F)cc1)c1cccs1 8.26%
